In PubChem BioAssay (EPA / NIEHS):
Inconclusive results are not listed. The source made the active and inactive calls. Rule for the calls, unless noted: active = hit-call score of the fitted dose curve at least 0.9, where 1 is the maximum; inactive = score below 0.9.

Test system: not listed separately
Assay: CCTE_Shafer_MEA_acute_cross_correlation_area: CCTE's Neural Acute Assay for Area of Cross Correlation, Shafer Lab (AID 2284024);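 note: area under pooled inter-electrode spike cross-correlation near zero lag as percent change from own baseline; curves fitted for loss of cross-correlation area so actives lower synchrony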;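 for outcome: rat primary cortical neuron networks on 48-well MEA at DIV 13 or 15 with 40 min exposure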
Procedure, shortened: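 Rat cortical cultures, DIV 13/15, MEA; spikes detected at 8x rms noise (300-5000 Hz band-pass). Compound 0.03-40 uM, ≥3 wells each. Readout: % change in pooled inter-electrode cross-correlation area vs own baseline; DMSO negative control.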

AC50, active:
OCC(CO)n1cnc(-c2ccc(F)cc2)c1-c1ccnc(Oc2ccccc2)n1 3.9 µM
CN(C)C(=O)NC1(c2ccccc2)CCN(CCC[C@]2(c3ccc(Cl)c(Cl)c3)CCCN(C(=O)c3ccccc3)C2)CC1 0.00118 µM

outcome, inactive:
Cc1c(C)c2c(c(C)c1O)CCC(C)(COc1ccc(CC3SC(=O)NC3=O)cc1)O2 (stereo unspecified)
CC(C)COC(=O)CCCCC(=O)OCC(C)C
NC(=Nc1ccccc1)Nc1ccccc1
CSc1ccc(Oc2ccc(S(N)(=O)=O)cc2CN(C)C)cc1C
Cc1cc(Cc2ccc(N)c(C)c2)ccc1N
CC1=C(C)S(=O)(=O)CCS1(=O)=O
CCN(CC)CCOc1ccc(C(=C(Cl)c2ccccc2)c2ccccc2)cc1
COc1ccc(OC(F)(F)F)cc1CN[C@H]1CCCN[C@H]1c1ccccc1
O=C(O)CN(CC(=O)O)CC(=O)O
Cc1ccc(C(C)(C)C)c(O)c1
CCc1cc(C2=C(C(=O)O)N(c3ccccc3C(F)(F)F)S(=O)(=O)c3ccccc32)cc2c1OCO2
CCCCC(CC)COP(=O)(OCC(CC)CCCC)OCC(CC)CCCC (stereo unspecified)

Test system: not listed separately
Assay: CCTE_Shafer_MEA_acute_cross_correlation_HWHM: CCTE's Neural Acute Assay for Cross Correlation at Half Width at Half Maximum, Shafer Lab (AID 2284026);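 note: percent change per well from pre-dose baseline in spike cross-correlogram half width; hits are a decrease in cross-correlogram half width relative to DMSO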;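 for outcome: spontaneous network firing of rat primary cortical neurons on multiwell microelectrode arrays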
Procedure, shortened: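 Read-out: half width at half maximum of action-potential cross-correlogram, percent change versus pre-treatment baseline, fitted in loss direction against DMSO. Rat cortical cultures, DIV 13 or 15, dosed 0.03-40 uM, 40-min recordings at 37 C.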

outcome, inactive:
OCC(CO)n1cnc(-c2ccc(F)cc2)c1-c1ccnc(Oc2ccccc2)n1
CC(C)COC(=O)CCCCC(=O)OCC(C)C
CC1=C(C)S(=O)(=O)CCS1(=O)=O
CCN(CC)CCOc1ccc(C(=C(Cl)c2ccccc2)c2ccccc2)cc1
O=C(O)CN(CC(=O)O)CC(=O)O
CCc1cc(C2=C(C(=O)O)N(c3ccccc3C(F)(F)F)S(=O)(=O)c3ccccc32)cc2c1OCO2
CCCCC(CC)COP(=O)(OCC(CC)CCCC)OCC(CC)CCCC (stereo unspecified)

AC50, active:
Cc1c(C)c2c(c(C)c1O)CCC(C)(COc1ccc(CC3SC(=O)NC3=O)cc1)O2 (stereo unspecified) 29.7 µM
NC(=Nc1ccccc1)Nc1ccccc1 20 µM
CN(C)C(=O)NC1(c2ccccc2)CCN(CCC[C@]2(c3ccc(Cl)c(Cl)c3)CCCN(C(=O)c3ccccc3)C2)CC1 8.86 µM
CSc1ccc(Oc2ccc(S(N)(=O)=O)cc2CN(C)C)cc1C 31.7 µM
Cc1cc(Cc2ccc(N)c(C)c2)ccc1N 26 µM
COc1ccc(OC(F)(F)F)cc1CN[C@H]1CCCN[C@H]1c1ccccc1 3.09 µM
Cc1ccc(C(C)(C)C)c(O)c1 11.8 µM
CN(C)CCCN1c2ccccc2Sc2ccc(Cl)cc21 31.5 µM

Test system: not listed separately
Assay: CCTE_Shafer_MEA_acute_synchrony_index: CCTE's Neural Acute Assay for Synchrony, Shafer Lab (AID 2284027);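 note: network synchrony index of spontaneous spiking in primary rat cortical neurons on MEAs; fitted for loss of signal so actives lower synchrony relative to DMSO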
Procedure, shortened: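 Primary rat cortical neurons on 16-electrode MEA wells were recorded 40 min at baseline (DIV 13 or 15) and 40 min after compound (0.03-40 uM) at 37 C. Synchrony index (0-1) expressed as percent change from baseline, versus DMSO.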

outcome, inactive:
OCC(CO)n1cnc(-c2ccc(F)cc2)c1-c1ccnc(Oc2ccccc2)n1
CC(C)COC(=O)CCCCC(=O)OCC(C)C
NC(=Nc1ccccc1)Nc1ccccc1
CC1=C(C)S(=O)(=O)CCS1(=O)=O
CCN(CC)CCOc1ccc(C(=C(Cl)c2ccccc2)c2ccccc2)cc1
COc1ccc(OC(F)(F)F)cc1CN[C@H]1CCCN[C@H]1c1ccccc1
O=C(O)CN(CC(=O)O)CC(=O)O
Cc1ccc(C(C)(C)C)c(O)c1
CCc1cc(C2=C(C(=O)O)N(c3ccccc3C(F)(F)F)S(=O)(=O)c3ccccc32)cc2c1OCO2
CCCCC(CC)COP(=O)(OCC(CC)CCCC)OCC(CC)CCCC (stereo unspecified)

AC50, active:
Cc1c(C)c2c(c(C)c1O)CCC(C)(COc1ccc(CC3SC(=O)NC3=O)cc1)O2 (stereo unspecified) 35.5 µM
CN(C)C(=O)NC1(c2ccccc2)CCN(CCC[C@]2(c3ccc(Cl)c(Cl)c3)CCCN(C(=O)c3ccccc3)C2)CC1 6.12 µM
CSc1ccc(Oc2ccc(S(N)(=O)=O)cc2CN(C)C)cc1C 31.3 µM
Cc1cc(Cc2ccc(N)c(C)c2)ccc1N 20 µM
CN(C)CCCN1c2ccccc2Sc2ccc(Cl)cc21 32.2 µM

Target: Estrogen receptor (Homo sapiens) (UniProt P03372)
Assay: CCTE_Deisenroth_AIME_384WELL_LUC_Active: CCTE's 384-well Estrogen Receptor Transactivation Assay with AIME metabolic competence (ERTA luciferase; metabolism positive), Deisenroth Lab (AID 2284030; active = hit-call score of the fitted dose curve at least 0.9, where 1 is the maximum)
Procedure, shortened: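 Readout: bioluminescent luciferase induction in VM7Luc4E2 cells 24 hour after receiving medium from a 2 h rat hepatic S9 (induced, alginate microsphere) metabolism step. Concentrations 0.002 - 200 uM; activity scaled to 17beta-estradiol positive control.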

Chain of Estrogen receptor (Homo sapiens) (P03372 whole entry, looked up): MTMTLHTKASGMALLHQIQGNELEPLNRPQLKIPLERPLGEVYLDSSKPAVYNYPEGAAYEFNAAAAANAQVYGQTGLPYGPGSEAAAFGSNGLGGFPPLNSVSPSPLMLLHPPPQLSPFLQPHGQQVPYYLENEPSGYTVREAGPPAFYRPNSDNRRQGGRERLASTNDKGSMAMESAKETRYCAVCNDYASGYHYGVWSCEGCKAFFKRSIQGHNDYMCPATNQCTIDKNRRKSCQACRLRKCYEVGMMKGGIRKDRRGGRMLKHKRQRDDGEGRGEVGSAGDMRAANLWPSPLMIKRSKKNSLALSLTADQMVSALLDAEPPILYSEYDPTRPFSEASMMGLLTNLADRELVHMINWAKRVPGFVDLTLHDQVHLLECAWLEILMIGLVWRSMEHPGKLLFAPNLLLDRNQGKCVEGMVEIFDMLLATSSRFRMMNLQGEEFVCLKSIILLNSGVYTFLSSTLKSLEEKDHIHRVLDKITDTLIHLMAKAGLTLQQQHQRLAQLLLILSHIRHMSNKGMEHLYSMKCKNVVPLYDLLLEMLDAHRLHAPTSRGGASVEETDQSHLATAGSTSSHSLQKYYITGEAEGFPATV

outcome, inactive:
COC(=O)CCC(=O)OC
CC(C)OC(=O)C(C)(C)Oc1ccc(C(=O)c2ccc(Cl)cc2)cc1
CSc1ccc(Oc2ccc(S(N)(=O)=O)cc2CN(C)C)cc1C
CCCCCCC(CCCCCCCCCCC(=O)OCC(COC(C)=O)OC(C)=O)OC(C)=O (stereo unspecified)
CC1(C)C(=O)NC(=O)N1CO
CCCCCCCC(=O)OC
NC1CCCCC1
O=C1CCCCC1
CN(C)CCCN(C)CCCN(C)C
O=[Si]=O
CC(C)c1cccc(C(C)C)c1
CC1=C(C)S(=O)(=O)CCS1(=O)=O
CCCCCCCCCCCCCCCCO
O=C(O)c1[nH]n(-c2ccc(S(=O)(=O)O)cc2)c(=O)c1N=Nc1ccc(S(=O)(=O)O)cc1
Cc1ccc(C(C)(C)C)c(O)c1
O=C(O)CC(O)(CC(=O)O)C(=O)O

AC50, active:
O=C(O)CN(CC(=O)O)CC(=O)O 28.5 µM
